Assay results taken from PubChem BioAssay AID1159506 (National Center for Advancing Translational Sciences (NCATS), 2015).
In all, about 59,000 sequences were measured (the read-out: median about -0.00055, lowest 2% from about -2 on). The full list was thinned out, with the lowest values kept by preference.

Test: Identification of proteins required for the processing of the EWS-FLI1 nascent transcript;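 further: robust z of luciferase light less the median z of siRNAs with the same seed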
Details: TC32 Ewing sarcoma NR0B1-luc vs CMV-luc (EWS-FLI1 target promoter against control promoter), 48 h; screened at 20 nM (by protocol)
Description: Ewing sarcoma (ES) cells depend on the EWS-FLI1 fusion transcription factor for cell survival. Using an assay of EWS-FLI1 activity and genome-wide siRNA screening we have identified proteins required for the processing of the EWS-FLI1 nascent transcript. Parallel genome-wide siRNA-mediated RNAi screens were conducted in Ewing sarcoma TC32 cell lines expressing a luciferase (luc) reporter protein driven by either the promoter of the EWS-FLI1 target gene NR0B1 (TC32-NR0B1-luc) or the CMV promoter (TC32-CMV-luc). Luciferase activity was assessed 48 hours post siRNA-transfection.
Twenty microl of serum-free media containing Lipofectamine RNAiMax (0.05 microl) was added to wells containing siRNA (0.8 pmol). Lipid and siRNA were allowed to complex for 45 min at ambient temperature before addition of 600 cells in RPMI-1640, 20% FBS to yield final transfection mixtures containing 20 nM siRNA in RPMI-1640, 10% FBS. Luciferase expression was measured using OneGlo (Promega, Madison, WI). The genome-wide screening campaign was conducted using Ambion's human genome library version 4.1 (Ambion, Austin TX). This library targets approximately 21000 human genes, three siRNAs per gene. Each siRNA is arrayed in an individual well of a 384-well plate. Parallel transfections were conducted in TC32-NR0B1-luc and TC32-CMV-luc cell lines and luciferase expression (OneGlo, Promega) was assayed 48 h later on a PerkinElmer Envision 2104 Multilabel plate reader (PerkinElmer, Waltham, MA). Qiagen's AllStars Negative control was incorporated on all screening plates for normalization (16 wells per plate). Qiagen, Germantown, MDsiGL4 was incorporated as a positive transfection control (16 wells per plate) on all plates. […] The raw luciferase data for the NR0B1- and CMV-luc screens were normalized and z-score-MAD transformed using standard methods (Chung et al., 2008). The miRNA-like seed sequence of every siRNA was determined and the median z-score for all siRNA sequences with the same seed sequence was calculated. This z-score was subtracted from the z-score associated with each siRNA with that seed sequence to generate a seed-adjusted z-score value (Z) that was used when the results for the three siRNAs corresponding to each gene were compared (Marine et al., 2012)

Sequence	seed-corrected z-score
UGAGAUUUCUAUGUAACAC against SS18L2	0.356
UCAUAGCAAAGGAUCAGCC against CDC42BPB	-3.29
AUUCUUCUAGGCAUUGCCC against PDE6D	0.469
UUAUCAAUUAGAGGAUAAC against B3GALNT1	0.214
AUAGCUUCCACUUUAGCGG against KDM5A	-3.29
UCUCGUUUAUCUACAUCUC against AUTS2	0.181
UAGGAAUCCUCGUUUAGUG against YWHAH	0.112
ACUUGUAACAGAUCAGCUC against TKFC	0.791
UUCGCAAUGUUGGUUCACC against TEX15	-0.211
UCUCCAUAAACAUACAGGC against LACE1	1.68
UUGGGAUAAUGAUUGUUAC against OR10AG1	-0.676
UGAUAACCCACAUUGAAGG against DEGS1	-0.494
UCAUUUCUAAGACCGCAUG against HNRNPUL1	-0.605
AAAUCAGUGGGAAAGAUCC against DENND3	1.04
AAAAGGAUUGCUGAAAUGG against LOC650293	0.542
AUCUGUCCAAGACAUUUGC against CHRNA7	-1.18
UUCUGCAAGCUCACUGUCC against TTC7A	-0.896
UCUUGGAACAGGAUCUUCU against TAOK2	-0.173
UCUGUUUCCAUUGCGUUCU against FLJ41278	-0.527
AUGCUUACAAGAUCUUGUC against USP44	-0.0422
UAGUGUACUCUAGAGCCCG against PLEKHG4	0.519
AACCUGAUAAUAACCAGAU against FAM96A	0.457
ACCCUUAUGAAUUACACCC against PSMD1	-4.24

Sequence	seed-corrected z-score
UAUCAUCCAAAACUGUAUC against ASNSD1	0.0108
UCUGAGAUAACAGUUCCUG against LOC644681	-0.647
UACUCGGUAAAUGUACUGG against ADH7	0.328
UAUGUCGUCUUGGAGAUCG against SNRNP27	-0.0915
UCUCUUUGUGGUGUACUUG against FGF13	-12.9
UUCUGUUCAAAUCCAUUGG against BUD13	-0.753
UAUAGUAAUCAGCUAGUGG against MED6	-3.7
UAUAGAGCUGCCGUCUCCG against ESRP2	-0.989
UAUAGAUCAACAAAAAUAC against TRMT112	0.21
UCAGCUGAUUCAUUAGAGG against TRIM44	-0.356
UAUACUUCCCAAGAAGUCC against FAM217B	0.596
UUAGUCUCAGCAUCGGCUC against KIAA1210	-0.103
UGAAGUCGUAGAUCUCACG against PTDSS2	-2.62
UCUAUGUCGGGAUCGGUGC against LINC00467	0.416
AGUAGUCACACUGUUGUGC against NXNL2	-4.17
UUCAAUGCAUACAUAGAGC against ZNF585A	0.552
UCUUGUCGAAAAGCUCACC against KIAA1161	0.789
AAUGUCAUUGCUGCGGUCC against SH3KBP1	-0.331
UUAAUGAACACAAGCAUGU against RPL23AP14	0.756
UCUUCGAGUGAGUCAAUGC against C10orf12	-0.0711
UUAGAUACUCUGCAGGAUG against EPHA5	0.46
UUAACUUGUUGUAUUGCUG against CCDC109B	1.36
UUUAAUGUCCCAGUCCUCG against TMEM160	0.858

Sequence	seed-corrected z-score
UUCUGUAUUCUUCAGCGUG against OR4C16	-0.379
UCAGUGUUGGACUCCAUGC against NR2E3	0.652
AUUGUUAUAGAAGCGGUCU against SPA17	-0.602
UCAUCUAAAAUCUCGGUAG against POLE	-2.51
UUUGGUUUGAGCAGUCAAG against COMMD1	-2.03
ACAUGGCUGAUUAAUGUGG against ZNF890P	-0.143
AUAGUUAAUUGAAUUUCGG against BMPR2	-0.638
UUUCGAAGUUGCAUGGUUG against KDM5D	-0.291
UUGCUAAACAGGGCCUUGC against MCRS1	1.49
AACUUCUUCAAGGUAAUUG against PJA1	0.88
AAAGGUACUUUACCAGAUG against MTX2	0.416
UAUCAUUGCGUGUUGCUGC against BBOF1	0.0553
UGAUGAACUGGUUAUGAGG against LAPTM5	1.26
UUGAAGUUCAUUAGUCUCC against AK5	-0.322
UCUGGAUCUAUUAAGCUGC against LRRFIP2	-2.34
UUCUUGACUGCUGGUAUAG against C3orf30	-0.465
AUCGUGCAAGGUGUUCUCC against BFSP2	0.341
UGCUAAAAUAGUCGCAUCC against LOC727919	-0.265
UGGUUGUUCAACGCUGUAG against MEA1	-0.557
AUAGUAAUUCCUGGUAAAG against CYBA	-3.24
AAAUCUUACAGACUGGUUC against BEX1	-0.486
